Inconclusive results are not listed. A call without a number means that no potency is given here. Activity calls are given as the source filed them. Calls come from the whole dose curve; as a rule, active = well fitted activation curve with a large enough effect in the signal ratio in the repeat runs (not every such curve was filed as active); inconclusive = weak or mixed curves; inactive = flat fitted curve, though single readings scatter; the % refers to the signal ratio.
Potency is the fitted concentration of half-maximal effect.

A short description of the assay: qHTS assay to identify small molecule agonists of H2AX (AID 1224845). The conditions noted are these: CHO-K1 phospho-H2AX Ser139 HTRF, 3 h; series mostly up to 154 µM. From the text:
National Center for Advancing Translational Sciences [NCATS]
NIH Chemical Genomics Center [NCGC]
U.S. Environmental Protection Agency [EPA]
National Institutes of Environmental Health Sciences [NIEHS]
National Toxicology Program [NTP]
U.S. Food and Drug Administration [FDA]
HTRF phospho-H2AX (Ser139) assay (Cisbio Bioassays, US) enables the quantitative detection of the histone variant H2AX when phosphorylated on serine 139. When double-stranded DNA breaks, either by ionizing radiation or endogenous physiological processes, H2AX becomes phosphorylated at Ser139. This phospho-Ser139 serves as a sensitive biomarker for the detection of such breaks, localizing the site of DNA repair. So, HTRF phospho-H2AX Ser139 is a pertinent assay to study genome stability, the cell cycle, DNA repair, and it serves as a biomarker for cancer, and to understand aging. Wild type CHO-K1 cells were used to identify the inducers of Phospho-H2AX Ser 139 from the Tox21 10K compound collections.
Tox21 Assay Protocol Summary:
The CHO-K1 cells suspended in culture medium containing 10% FBS were dispensed at 1000 cells/ 3 ul/well in 1536-well white wall/solid bottom plates (Greiner Bio-One North America, NC) using a Multidrop Combi (Thermo Fisher Scientific Inc., Waltham, MA). After the assay plates were incubated at 37C overnight, 23 nl of compounds at 15 concentrations (from 5-48 columns) or positive control (from 1 to 4 columns) were transferred to the assay plates using a Pintool station (Wako, San Diego, CA) into each well resulting in a final DMSO concentration of 0.76%. After 3hr incubation at 37C, 1 uL/well Supplemented Lysis buffer (diluted 100 fold blocking reagent in lysis buffer) (HTRF Phospho-H2A.X (S139) Assay kit from Cisbio US Inc., Bedford, MA) was added using a Flying Reagent Dispenser (FRD) (Aurora Discovery, CA). After 10sec spin at 1000 rpm in a plate centrifuge, the assay plates were incubated at room temperature for 30 min. Then followed by the addition of 1 uL/well detection buffer (containing a mixture of two antibodies, one labeled with cryptate, Anti pH2AX (S139)-K and another labeled with d2, Anti H2AX-d2) using FRD. After incubation at room temperature for 24 hr, the time resolved fluorescence at excitation 320 nm and emissions at 665 nm and 620 nm was measured using an Envision plate reader (PerkinElmer, Waltham, MA).
Background: qHTS replaces the single test concentration by a dilution series.
As to `COc1cc(C)ccc1C(C)C`, the Potency entry is “inactive”. Regarding `CCCCCCCOC(=O)CCC`, the Potency result is “inactive”. Still for that read-out and setting: the result for `O=C(O[C@@H](C(=O)O)[C@@H](OC(=O)c1ccccc1)C(=O)O)c1ccccc1` reads “inactive”; that for `CC(=O)Nc1ccc(C)c(Cl)c1`, “inactive”.

Turning to `Cc1cc2nc(N)sc2cc1C`, the Potency entry is “inactive”. Same read-out and setting: as for `CN(C)Cc1ccccc1`, the entry is “inactive”; as for `FC(F)(F)c1ccccc1`, “inactive”. The same measure, in the same setting: as for `NNS(=O)(=O)c1ccc(Oc2ccc(S(=O)(=O)NN)cc2)cc1`, the entry is “inactive”. Take `O=C(O)CN(CCN(CC(=O)O)CC(=O)O)CCN(CC(=O)O)CC(=O)O`: the activation (H2AX phosphorylation) was 1.06% [at 31.6 µM] (inactive). In the case of `CC1(O)CSC(C)(O)CS1` (stereo not given), the Potency entry is “inactive”. `COc1ccc(S(=O)(=O)Nc2nnc(CC(C)C)s2)cc1`: the Potency result is “inactive”. `CCOc1ccc(NC(N)=O)cc1`: the Potency result was “inactive”. Turning to `CN1CCN(C2=Nc3cc(F)ccc3Cc3ccccc32)CC1`, the Potency result was “inactive”.

In the case of `CCCN(CCC)C(=O)C(CCC(=O)O)NC(=O)c1ccccc1` (stereo not given), the Potency result is “inactive”. Take `CC(C)C1=CC2=CC[C@@H]3[C@](C)(CCC[C@@]3(C)C(=O)O)[C@H]2CC1`: the Potency entry is “inactive”. On the same count and under the same terms, the result for `CCCCCCCCCCCCOCCOS(=O)(=O)O` reads “inactive”; that for `COC(=O)N[C@H](C(=O)N[C@@H](Cc1ccccc1)[C@@H](O)CN(Cc1ccc(-c2ccccn2)cc1)NC(=O)[C@@H](NC(=O)OC)C(C)(C)C)C(C)(C)C`, 24.7 µM (active). Regarding `c1ccc(CN(CC2=NCCN2)c2ccccc2)cc1`, the Potency result is “inactive”. In the case of `Cn1cnc2c(F)c(Nc3ccc(Br)cc3Cl)c(C(=O)NOCCO)cc21`, the Potency entry is “inactive”.

With `CC1=CC(=O)CC(C)(C)C1=O`, the Potency result was “inactive”. Still for that read-out and setting: as for `CCCNC(C)C(=O)Nc1c(C)csc1C(=O)OC` (stereo not given), the entry is “inactive”.

On to `NC(Cc1ccc(F)cc1)C(=O)O` (stereo not given), for which the activation (H2AX phosphorylation) is -2.92% [at 14 µM] (inactive).

Turning to `CCOC(=O)c1cc(=O)c2c(OCC(COc3cccc4oc(C(=O)OCC)cc(=O)c34)OC(=O)[C@@H](N)CCCCN)cccc2o1`, the Potency entry is “inactive”. For the compound `CCCCC1CCC(=O)O1` (stereo not given), the Potency result was “inactive”. For `OC[C@H]1O[C@@H](O[C@H]2[C@H](O)[C@@H](O)[C@H](O)O[C@@H]2CO)[C@H](O)[C@@H](O)[C@H]1O`, the Potency entry was “inactive”.

For the compound `CC(C)=CCCC(C)CCOC=O` (stereo not given), the Potency result was “inactive”. On the same count and under the same terms, as for `CN(C)CC[C@@H](c1ccc(Cl)cc1)c1ccccn1`, the entry is “inactive”. On the same count and under the same terms, the result for `CCCCCCCCOC(=O)CCCCCCCCC(=O)OCCCCCCCC` reads “inactive”; that for `CCCc1c2oc(C(=O)O)cc(=O)c2cc2c(=O)cc(C(=O)O)n(CC)c12`, “inactive”; that for `CC(CNC1CCCCC1)OC(=O)c1ccccc1` (stereo not given), “inactive”. Regarding `FC(F)(F)C(F)(F)C(F)(F)C(F)(F)C(F)(F)C(F)(F)C(F)(F)C(F)(F)Br`, the Potency entry was “inactive”. In the case of `CCCCCCCCc1ccc(S(=O)(=O)O)cc1`, the Potency result was “inactive”. For the compound `CC(C)CCCCCCc1ccc(OCCOCCO)cc1`, the Potency result was “inactive”.

With `O=C(O)c1cccc(Cl)c1Cl`, the Potency entry was “inactive”. Still for that read-out and setting: as for `CCN[C@H]1CN(CCCOC)S(=O)(=O)c2sc(S(N)(=O)=O)cc21`, the entry is “inactive”. As for `Cc1cc(S(=O)(=O)O)c(N)cc1Cl`, the Potency result is “inactive”. On the same count and under the same terms, as for `CCOC(=O)[C@H](CCc1ccccc1)N[C@@H](C)C(=O)N1Cc2cc(OC)c(OC)cc2C[C@H]1C(=O)O`, the entry is “inactive”; as for `CC/C=C\CCOC(=O)C(C)C`, “inactive”. On the same count and under the same terms, as for `CCC/C=C/CO`, the entry is “inactive”; as for `CC(C)CC(=O)OCc1ccccc1`, “inactive”.

The record behind these values is PubChem BioAssay (Tox21).
